# Results: PubChem BioAssay AID588342 (National Center for Advancing Translational Sciences (NCATS), 2011)
# Among all 360,000 compounds or so, about 25,000 (6.9%) were called active. About 9% were inconclusive and are not listed. Only a selection was taken, and actives are over-represented in it overall. Values without a mark were called inactive. Calls come from the whole dose curve; as a rule, active = well fitted inhibition curve with a large enough effect; inconclusive = small, poorly fitted or top-dose-only effect; inactive = flat fitted curve, though single readings scatter.
# Biological target: Luciferin 4-monooxygenase (Photinus pyralis) (UniProt P08659)
# Test: qHTS profiling assay for firefly luciferase inhibitor/activator using purifed enzyme and Km concentrations of substrates (counterscreen for miR-21 project); note: nearly all actives have a fitted effect of over 55% in size;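 for activity change, negative = inhibition: plate controls were vehicle for no effect and reference inhibitor for full effect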
# Conditions: purified FLuc, luminescence inhibition; series mostly up to 57.5 µM; activity change, negative = inhibition: at the top concentration
# Procedure, shortened: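 Purified P. pyralis luciferase, 10 nM final, with Km-level 10 uM D-luciferin and 10 uM ATP in 50 mM Tris acetate pH 7.5, 10 mM Mg acetate, 0.01% Tween-20, 0.05% BSA; 6-point qHTS titration about 60 µM downward; luminescence read.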
# Potency is the fitted concentration of half-maximal effect.
# Chain of Luciferin 4-monooxygenase (Photinus pyralis) (P08659 whole entry, looked up): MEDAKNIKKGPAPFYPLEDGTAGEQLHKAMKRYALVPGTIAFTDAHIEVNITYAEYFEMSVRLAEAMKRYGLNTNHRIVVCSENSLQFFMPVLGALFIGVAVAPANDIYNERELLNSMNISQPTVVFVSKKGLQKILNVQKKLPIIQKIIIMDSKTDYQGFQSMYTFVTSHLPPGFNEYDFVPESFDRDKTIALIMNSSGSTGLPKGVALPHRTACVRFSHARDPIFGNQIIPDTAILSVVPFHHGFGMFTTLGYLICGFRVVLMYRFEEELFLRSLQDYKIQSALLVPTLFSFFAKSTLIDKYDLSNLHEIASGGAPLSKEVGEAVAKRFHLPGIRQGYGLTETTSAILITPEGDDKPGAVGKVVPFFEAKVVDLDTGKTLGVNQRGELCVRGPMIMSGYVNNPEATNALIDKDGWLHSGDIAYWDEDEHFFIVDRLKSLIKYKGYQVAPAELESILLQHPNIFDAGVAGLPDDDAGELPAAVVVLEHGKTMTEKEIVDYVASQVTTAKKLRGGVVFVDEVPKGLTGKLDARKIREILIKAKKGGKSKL
SMILES,Potency,"activity change, negative = inhibition [%]"
O=C1CC(NNc2ccccc2)C(=O)N1c1cccc(Cl)c1 (centres undefined),,-17.8
CCOC(=O)c1ccc(NC(=O)c2nc[nH]c2C(=O)N[C@@H](CCCCNC(=O)OC(C)(C)C)C(=O)OC(C)(C)C)cc1,,0.515
CCOC(=O)c1c(Cc2ccc(Cl)cc2)c[nH]c1C,19 µM (active),
Cc1ccc(-n2nc3c(c2NC(=O)c2ccc4c(c2)OCO4)CSC3)c(C)c1,,0.872
Cc1ccc(-c2cc(C(=O)N3CCc4ccccc4C3)no2)cc1,23.9 µM (active),
COc1cccc(NC(=O)c2nn(-c3ccc(OC)cc3OC)c(=O)c3ccccc23)c1,,-0.385
CCC(Oc1ccccc1C)C(=O)Nc1ccc(S(=O)(=O)Nc2cc(C)on2)cc1 (centres undefined),,1.08
COc1cccc(-n2ccn(CC(=O)NCc3ccc(C)cc3)c(=O)c2=O)c1,,4.44
CCc1nn(CC(=O)N2CCN(c3ccc(Cl)cc3)CC2)c(=O)c2cc3occc3n12,,-18.2
O=C(N/N=C/c1ccco1)c1csc2c1CCCC2,15.1 µM (active),
Cc1ccc(NC(=O)Nc2ccc3oc(C)nc3c2)cc1,1.2 µM (active),
Cc1cccc(N2CCN(C(=O)CCn3c(=O)c4cccn4c4cccnc43)CC2C)c1 (centres undefined),,1.02
CC(C)(C)c1cc(C(=O)N/N=C/c2ccc([N+](=O)[O-])s2)n[nH]1,,-3.18
CC1=C(c2ccc(F)cc2)S(=O)(=O)N=C1N1CCC(C(=O)NCCc2ccccc2C)CC1,,4.64
COc1ccc2oc(C(=O)NCc3ccco3)c(C)c2c1,16.9 µM (active),
Cc1c(C)n(Cc2ccc(Cl)cc2)c2ccc(C(=O)N3CCN(c4ccccc4F)CC3)cc12,,-5.91
COc1ccc(/C=C2\SC(=O)N(CCC(=O)NC3CCS(=O)(=O)C3)C2=O)cc1 (centres undefined),10.7 µM (active),
Cc1ccc2nc(COc3ccccc3NC(=O)Nc3ccc(F)c(Cl)c3)cc(=O)n2c1,,-18.2
O=C(NCCS(=O)(=O)N1CCN(c2ccccc2)CC1)c1ccco1,,2.07
COc1cc(Nc2nc3ccc(Cl)cc3n3cnnc23)cc(OC)c1OC,,-3.86
CC1CCN(C(=O)c2ccc(CSc3ccc(Cl)cc3)cc2)CC1,,-1.34
COc1ccc2nc(N3CCCC(O)C3)c(C#N)cc2c1 (centres undefined),7.57 µM (active),
COc1cc2c(cc1OC)CN(CC(=O)Nc1ccc(F)cc1)CC2,,1.97
S=C(Nc1cccc(Br)c1)N1CCn2cccc2C1c1cccnc1 (centres undefined),,1.23
Cn1c(CCN2CCCCCC2)nc2cc(NC(=O)Nc3ccccc3)ccc21,21.3 µM (active),
O=C1c2ccccc2C(=O)N1CCOc1ccc(F)cc1,13.5 µM (active),

SMILES,Potency,"activity change, negative = inhibition [%]"
Cc1ccc(NC(=O)c2cccs2)cc1S(=O)(=O)N(C)C,15.1 µM (active),
CCCCC(CC)C(=O)Nc1ccc(Cl)cn1 (centres undefined),,-1.5
COc1ccccc1CNC(=O)C1CCN(S(C)(=O)=O)CC1,,2.3
Cc1ccc(C2CCN(C(=O)c3cnn(-c4ccccc4Cl)c3C3CCN(C(=O)OC(C)(C)C)CC3)C2)cc1 (centres undefined),,0.553
O=S(=O)(NCCCN1CCOCC1)c1ccc(F)c(Cl)c1,,0.23
COc1cc([N+](=O)[O-])ccc1NC(=O)CN1CCCC1,,-1.25
CC12CCC(C(=O)N3CCN(c4ncccn4)CC3)(c3nc4ccccc4nc31)C2(C)C (centres undefined),,4.23
CCOc1ccc(-c2cc3c(=O)n(CC(=O)NCc4ccc(OC)cc4)ccn3n2)cc1,,-25.5
CC(=O)C1(C)N(O)C(C)(C)C(c2cccs2)=[N+]1[O-] (centres undefined),0.301 µM (active),
O=c1onc(-c2cccs2)n1Cc1ccccc1,,2.16
CCOc1ccc(NC(=O)CN(Cc2ccccc2)S(=O)(=O)c2ccc(Cl)cc2)cc1,,-5.84
Cc1ccccc1OCc1nc2c3cnn(-c4ccccc4F)c3ncn2n1,,-0.731
CCc1ccc(NC(=O)c2cc(S(=O)(=O)NC3CCCCCC3)ccc2F)cc1,,-8.51
CCOc1ccc2oc(C(=O)N(CC)CC(=O)Nc3ccc(NC(C)=O)cc3)c(C)c2c1,,-7.13
O=C(CCc1ccccc1)Nc1ncc([N+](=O)[O-])s1,15.1 µM (active),
COc1ccccc1C(=O)NNC(=O)c1ccc(NC(=O)c2ccccc2)cc1,,-14
CCc1ccccc1N1CC(c2nc3ccccc3n2CCCCOc2ccccc2)CC1=O (centres undefined),,3.12
CN(CCOc1ccccc1)C(=O)c1cc(COc2c(F)cccc2F)on1,,-13.6
Brc1ccc(-c2csc(N/N=C/c3ccc4c(c3)OCO4)n2)cc1,,-4.27
COc1cc(Cl)ccc1Nc1ncc(C(=O)N2CCN(c3ccccc3OC)CC2)c2ccccc12,,-0.617
Cc1ccccc1Nc1nc(N)nc(CSc2nnc3ccccn23)n1,,-15.6
O=C(NCc1ccco1)C(=O)c1cn(CC(=O)N2CCCCCC2)c2ccccc12,,-6.85
CCOc1ccc(CC(=O)Nc2ccc(S(=O)(=O)Nc3cc(C)on3)cc2)cc1OCC,,-1.96
CN(C)c1nnnn1-c1ccc(Cl)cc1,,-2.83
CC(=O)n1c(C=Nc2ccccc2)c(O)c2ccccc21,16.9 µM (active),
CCC(Sc1nnc(-c2ccc(OC)cc2)c(-c2ccc(OC)cc2)n1)C(=O)NC1CCCCC1 (centres undefined),,-1.88

SMILES,Potency,"activity change, negative = inhibition [%]"
CC(C)c1ccc(/C=C/C(=O)NNC(=O)c2cccnc2)cc1,12 µM (active),
COc1ccc(S(=O)(=O)N2CCN(c3ccc(F)cc3)CC2)cc1-c1noc(C)n1,,-4.3
COc1ccc(C(=O)OCC(=O)Nc2ccc3[nH]c(=O)[nH]c3c2)c(OC)c1OC,,0.847
CCS(=O)(=O)c1ccc(O)c(NC(=O)COc2ccc(Cl)cc2)c1,16.9 µM (active),
CCOC(=O)c1c(N)c(C#N)nn1-c1ccccc1C(=O)OC,,4.06
Cc1cc(NC(=O)CSc2nnc(Nc3ccccc3F)s2)no1,,-1.21
Cc1ccc2nc(/C(C#N)=C\c3ccc(OC(=O)c4cccs4)cc3)[nH]c2c1,,-3.56
CCOC(=O)c1c(S(=O)(=O)NCC(=O)Nc2ccc(Cl)c(C(F)(F)F)c2)c(C)n(C)c1C,,-14.6
CCOc1ccc(C(O)Cc2nc3ccccc3n2C)cc1 (centres undefined),,-11.3
O=C(COc1cccc(-n2cnnn2)c1)NCCC1=CCCCC1,,-0.634
CCN1CCN(c2ncnc3c2cnn3-c2ccc(C)c(C)c2)CC1,9.53 µM (active),
Cc1[nH]n(C(N)=S)c(=O)c1N=Nc1ccc(Cl)cc1Cl,10.7 µM (active),
CCN(CC)c1ccc2cc(C(N)=O)/c(=N\NC(=O)c3ccncc3)oc2c1,16.9 µM (active),
O=C1CC(c2nnc(Cc3ccc(Cl)cc3)o2)CN1c1ccccc1 (centres undefined),,-8.02
CS(=O)(=O)Nc1ccc(C(=O)N2CCCC2)cc1,,1.38
CC(NS(=O)(=O)c1ccc(Cl)cc1)C(=O)Nc1ccc2c(c1)OCCO2 (centres undefined),,0.952
O=C(NC1CC(=O)N(c2ccccc2)C1)c1ccco1 (centres undefined),,-0.409
CCOc1ccc(NC(=O)c2ccc(NC(=O)COC(=O)c3ccc(NC(=O)CC#N)cc3)cc2)cc1,,-17.1
Cc1ccc(-c2nnc(SCC(=O)N/N=C/c3cccs3)n2-c2ccc(C)cc2)cc1,,2.81
COc1ccc(/C=N/NC(=O)Nc2ccc3nsnc3c2)c(OC)c1,,-4.18
CCOC(=O)N/N=C/c1cccnc1,,6.17
COc1ccc(NC(=O)CSc2nccn2Cc2ccc3c(c2)OCO3)cc1,,-10.3
CC(=O)Cn1cnc2c(cnn2-c2ccccc2)c1=O,,-18.6
CCCN1Cc2cccc(C(=O)Nc3ccc(S(=O)(=O)N4CCCCCC4)cc3)c2C1=O,,-0.216
CCCN(CCC)S(=O)(=O)c1ccc(C(=O)Nc2sc3c(c2C(=O)OC)CCN(CC)C3)cc1,,-4.85
CC1=C(C(=O)OCC(C)C)C(c2ccc(OCc3ccccc3)cc2)N2C(=O)CCSC2=N1 (centres undefined),,-7.41

SMILES,Potency,"activity change, negative = inhibition [%]"
CN1CCc2c(sc3c2c(NCc2ccco2)nc2nnnn23)C1,,7.24
O=[N+]([O-])c1cc(Br)c(O)c(/C=N/Nc2nc3ccccc3s2)c1,19 µM (active),
O=C(CSc1ncnc2c1cnn2CCc1ccccc1)Nc1ccc(F)cc1,,4.06
Cc1nn(C(C)C(=O)Nc2ccc(C(C)C)cc2)c(=O)c2c1sc1ccccc12 (centres undefined),,-10.5
CC[C@]1(c2ccccc2OC)C(=O)N(C(=O)OC)N1C(=O)OC,,-0.0873
O=C(c1ccccc1)N1CCN(c2ccc([N+](=O)[O-])c(NCc3ccco3)c2)CC1,,0.947
COc1ccc(C=C(C#N)C#N)c(CSc2ccccn2)c1,,2.03
Cc1cc(-c2ccccc2)n2nc(-c3ccccc3)cc2n1,,-16.5
COc1ccc(C(=O)NCc2cn3ccccc3n2)cc1,,6.17
Cc1cc([N+](=O)[O-])ccc1NC(=O)C1CCCO1 (centres undefined),,-6.26
COc1cccc(CNC(=O)CCC(=O)N2CC3CCCN3c3ccccc32)c1 (centres undefined),,-10.7
CCCc1nc(NCc2ccc3c(c2)OCO3)c2nnn(Cc3ccccc3Cl)c2n1,,-0.879
OCc1cnc(SCc2ccc(F)cc2)n1Cc1ccc(F)cc1,,-8.03
CCc1c(-c2ccccc2)nc(N)c(C#N)c1-c1cccs1,,-1.39
Cc1cc(C)nc(NS(=O)(=O)c2ccc(N/C=C\C(=O)c3cccs3)cc2)n1,,-7.27
COc1ccccc1-n1c(-c2ccc(C)cc2)cn2c3c(=O)n(C)c(=O)n(C)c3nc12,,-2.65
Cc1ccc(N2C(=O)CC(NCc3ccc4c(c3)OCO4)C2=O)cc1Cl (centres undefined),,-13.1
CCCC(=O)Nc1nc2ccc(NC(=O)c3c(F)c(F)c(OC)c(F)c3F)cc2s1,,0.027
COc1cccc(Cn2cc(/C=N/NC(=O)c3cc(O)cc(O)c3)c3ccccc32)c1,26.9 µM (active),
Cc1ccc(NC(=O)c2nc(S(=O)(=O)Cc3cccc(C)c3)ncc2Cl)cc1,,-18.8
Cc1cc(C)cc(-n2ccnc2SCC(=O)Nc2nc3ccccc3s2)c1,,-12.5
Cc1ccc(C(=O)Nc2cc3c(cc2N2CCCC2)n(C)c(=O)c(=O)n3C)cc1,,3.56
CCOc1ccc(NC(=O)C(=O)NCCc2csc3nc(-c4ccccc4F)nn23)cc1,,3.81
COc1cccc(NC(=O)N2C3CCCC2CC(NC(C)=O)C3)c1 (centres undefined),,0.0264
Cc1cc(OC(=O)c2ccccc2)c([N+](=O)[O-])c(=O)[nH]1,,-7.98
O=C(CN1C(=O)CC(c2ccccc2)S(=O)(=O)c2ccccc21)NC1CCCC1 (centres undefined),,-2.16
